Assay outcomes from PubChem.
RE007 growth inh = qHTS Assay for Inhibitors of the HIV-1 protein Vpr; actives 0.21% (n = 360,000); Potency, µM (doses to about 92.2 µM), for inactives: at the highest dose activity change, negative = less growth, actives largely listed as inhibitors; S. pombe RE007 Vpr strain, BacTiter-Glo ATP luminescence, 24 h; active = well fitted falling curve with a large enough effect; inconclusive = small, poorly fitted or top-dose-only effect; inactive = no such curve, though single readings can be large or run the other way; note: potency is the fitted concentration of half-maximal effect; % is set by controls: 0 for no effect and ±100 for the full control effect; nearly all actives have a fitted effect of over 50% in size
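Fission yeast strain RE007, carrying one chromosomally integrated HIV-1 vpr copy, was seeded at OD 0.01 in PMG+AL medium with 23 nL pinned compound. After 24 h at 30 °C and 99% humidity, viability was read by BacTiter-Glo luminescence.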
Shiga inhibitor = A qHTS for Small Molecule Inhibitors of Shiga Toxin | Vero cells, Shiga toxin protein synthesis inhibition reporter | inhibition, % at 38.7 µM | actives 9.2% (n = 290,000); in the data active = inhibition mostly above about 28%, no sharp cut-off; inactive = mostly below about 43%; note: 0% is about no effect
LmPK inhibitor = qHTS Assay for Inhibitors of Leishmania Mexicana Pyruvate Kinase (LmPK); Q27686; actives 0.37% (n = 290,000); AID 1721, 2009; Potency, µM (top dose mostly 57.5 µM), without a hit: at the top dose activity change, negative = inhibition, actives largely listed as inhibitors; purified LmPK, Kinase-Glo ATP luminescence, 1 h; note: potency is the fitted concentration of half-maximal effect; % is set by controls: 0 for no effect and ±100 for the full control effect
Target sequence (Q27686 whole entry, looked up): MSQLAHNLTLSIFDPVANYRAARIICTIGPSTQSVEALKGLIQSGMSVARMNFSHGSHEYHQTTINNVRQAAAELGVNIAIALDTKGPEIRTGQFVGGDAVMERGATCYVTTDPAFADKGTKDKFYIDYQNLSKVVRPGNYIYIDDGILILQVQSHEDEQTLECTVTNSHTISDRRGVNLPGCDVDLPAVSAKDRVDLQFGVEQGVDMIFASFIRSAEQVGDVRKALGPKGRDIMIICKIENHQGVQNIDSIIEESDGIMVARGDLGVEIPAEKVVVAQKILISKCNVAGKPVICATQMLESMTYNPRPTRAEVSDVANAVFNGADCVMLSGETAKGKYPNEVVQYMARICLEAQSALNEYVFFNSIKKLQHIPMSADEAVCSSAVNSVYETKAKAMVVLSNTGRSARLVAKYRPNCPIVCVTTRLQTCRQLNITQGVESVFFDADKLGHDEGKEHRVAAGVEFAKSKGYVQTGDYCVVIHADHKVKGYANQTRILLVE
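0.1 nM LmPK, 0.5 mM PEP, 0.1 mM ADP; 50 mM imidazole pH 7.2, 7 mM MgCl2, 50 mM KCl; 1 h RT. Kinase-Glo luminescence readout, normalized to no-enzyme (full inhibition) and uninhibited wells.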
Tb PYK inh = qHTS of Trypanosoma Brucei Inhibitors; TbPYK enzyme, Kinase-Glo Plus ATP luminescence, 45 min; Potency, µM (highest dose often 76.8 µM), without a hit: at the highest dose activity, negative = inhibition, usual class: inhibitors; actives 0.12% (n = 410,000); AID 624173, 2012; note: potency is the fitted concentration of half-maximal effect; % is set by controls: 0 for no effect and ±100 for the full control effect; nearly all actives have a fitted effect of over 50% in size
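In this concentration-response screen, enzyme-free wells defined baseline while DMSO plates tracked drift. Each reaction combined TbPYK, substrate, compound and 130 uM ADP for 45 min at room temperature. Kinase-Glo Plus luminescence gave the signal.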
FBPA Giardia inh = qHTS Assay for Inhibitors of Fructose-1,6-bisphosphate Aldolase from Giardia Lamblia; Potency, µM (titrated, usually from 59.6 µM), inactives show at the highest dose activity, negative = inhibition, hits mostly inhibitors; A8B2U2; purified Giardia FBPA; AID 2451, 2010; actives 0.71% (n = 290,000); note: potency is the fitted concentration of half-maximal effect; % is set by controls: 0 for no effect and ±100 for the full control effect; nearly all actives have a fitted effect of over 55% in size
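Giardia FBPA (40 nM reagent) was preincubated 10 min at RT with compound (up to 57.5 uM final), then substrate plus GAPDH/TPI/NAD/arsenate coupling system with diaphorase/resazurin was added; resorufin fluorescence (525/598 nm) was read after 20 min.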
CHX counter = Cycloheximide Counterscreen for Small Molecule Inhibitors of Shiga Toxin; actives 12% (n = 300,000); cell reporter, cycloheximide protein synthesis inhibition counterscreen; max response, %; in the data active = max response mostly above about 13%, no sharp cut-off; inactive = mostly below about 14%; note: read at 38.3 µM for the half of the compounds with a filed dose; 0% is about no effect
The depositor's hits bear a star; ? = inconclusive; nt = no result shown; + = active, no number; [ ] = remark or other dose. Many of the other results were omitted from the sample, so hits are more common in it than they were. Unless noted, calls come from the whole dose curve; as a rule, active = well fitted curve in the direction sought with a large enough effect; inconclusive = small, poorly fitted or top-dose-only effect, or another doubt; inactive = no such curve, though single readings can be large; an effect the other way counts as inactive or inconclusive.

SMILES	RE007 growth inh	Shiga inhibitor	LmPK inhibitor	Tb PYK inh	FBPA Giardia inh	CHX counter
CCc1ccc2[nH]c(=O)c(C(c3nnnn3CC3CCCO3)N3CCCc4ccccc43)cc2c1 (stereo not drawn)	-5%	-10	-1%	0%	?	9
COc1cc(C2C(C(=O)OC(C)C)=C(C)N=C3SCCC(=O)N32)ccc1OCc1ccccc1 (stereo not drawn)	nt	nt	nt	-1%	nt	nt
CCCN1C(=O)c2[nH]nc(-c3ccccc3O)c2C1c1ccc(OCc2ccccc2)c(OCC)c1 (stereo not drawn)	nt	nt	nt	1%	nt	nt
CC(=O)Nc1sc2c(c1C#N)CCCCC2	2%	21	-3%	-22%	2%	18*
O=C(Nc1ccc(N2CCCCC2)c(Cl)c1)c1ccc2c(c1)OCCO2	-1%	57	10%	-1%	?	45*
O=C(/C=C/c1ccccc1[N+](=O)[O-])Nc1ccccc1	-15%	101*	?	2%	-8%	36*
COc1cccc(-n2nnnc2SCC(=O)NC2CCCCC2)c1	-7%	36	0%	0%	nt	34*
N/C(Cc1ccc(Cl)cc1Cl)=N\OC(=O)Cc1cccs1	-21%	51*	3%	-3%	2%	36*
Cc1cc(N/C=C/C(=O)c2ccc(Br)cc2)no1	8%	49*	-2%	-7%	1%	16*
O=C(CN1C(=O)COc2ccc(S(=O)(=O)N3CCCCC3)cc21)NCCc1ccc(Cl)cc1	nt	nt	nt	-2%	nt	nt
Oc1ccccc1-c1ccn[nH]1	-13%	nt	nt	1%	nt	nt
CCOC(=O)Cc1nc(-c2ccc(Cl)cc2)n[nH]1	2%	38	0%	-3%	-6%	26*
O=C(CCc1nnc(-c2ccc3c(c2)OCO3)o1)NC(c1ccccn1)C(F)(F)F (stereo not drawn)	40%	64*	1%	1%	1%	38*
Nc1nc2ccc(-c3nc4ccccc4o3)cc2s1	-2%	13*	-4%	-2%	3%	36*
Nc1ccccc1SC(CC(=O)c1ccccc1)c1ccccc1 (stereo not drawn)	-28%	nt	nt	-15%	nt	nt
Cn1cnnc1SCC(=O)Nc1ccc2c(c1)CCC2	-1%	35*	-2%	7%	-3%	15*
CCOC(=O)CCN1C(=O)[C@H]2[C@H]3[C@H](O)[C@H](O)C/C(=N/OC/C=C(\C)CCC=C(C)C)[C@@H]3CC[C@@H]2C1=O	nt	nt	nt	nt	1%[12.9 µM]	nt
COc1ccc(N(Cc2ccccc2)C(=O)c2nc(S(C)(=O)=O)ncc2Cl)cc1	nt	nt	nt	-5%	nt	nt
Cc1ccc(C(=O)OCC(=O)NCc2cccs2)cc1C	-11%	11	6%	3%	4%	14*
O=C(CSc1nc(-c2ccc(F)cc2)[nH]c1-c1ccccc1)NCC1CCCO1 (stereo not drawn)	nt	nt	nt	3%	nt	nt
COc1ccc(-c2nn(-c3ccccc3)cc2C(=O)Nc2nccs2)cc1	0%	-13	-2%	-3%	-4%	-3
CC(=O)c1cccc(OCc2cc(C(=O)N(C)Cc3ccc(C)o3)no2)c1	-16%	79*	5%	?	-8%	22*
Oc1ccccc1N1CCN(C(=S)Nc2ccc(SC(F)F)cc2)CC1	4%	31	7%	-25%	0%	-3
c1ccc(CNc2ncnc3nc[nH]c23)nc1	11%	4	-2%	0%	-1%	0
COc1ccccc1C(=O)N/N=C(\C)CC(=O)Nc1ccccn1	5%	68*	-1%	-15%	-15%	26*
SMILES	RE007 growth inh	Shiga inhibitor	LmPK inhibitor	Tb PYK inh	FBPA Giardia inh	CHX counter
CCCc1ccc2oc(C(=O)NCCc3nc(C(=O)OCC)cs3)c(C)c2c1	2%	50*	1%	-4%	9%	32*
Cc1cccc(C(=O)NCCc2nc3ccccc3n2Cc2ccc(Cl)cc2)c1	nt	nt	nt	2%	nt	nt
CC(=O)c1cc2c(cc1O)OC(C)(C)C=C2	nt	nt	nt	nt	6%	nt
Fc1cccc(-c2cc3nc4c(c(NCc5ccco5)n3n2)CCCC4)c1	7%	87*	-7%	-11%	-10%	39*
CN1C(=O)S/C(=C/c2ccc(OCc3cccc(C(=O)O)c3)cc2)C1=O	-8%	37*	1%	2%	-4%	35*
CC(C)(C)N1C(=O)c2ccc(C(=O)NCc3ccco3)cc2C1=O	-15%	5	6%	-9%	3%	16*
Cc1ccccc1-c1nc(C#N)c(N2CCC(C)CC2)o1	-5%	46*	4%	2%	-4%	24*
Cc1cc(C)c(NC(=O)CCCN2C(=O)COc3ccc(C)cc32)c(C)c1	nt	nt	nt	-3%	nt	nt
N/C(=N\OC(=O)Cc1cccs1)c1ccc([N+](=O)[O-])cc1	-10%	+	1%	3%	4%	31*
C/C(=N\Nc1nccnc1Cl)c1c(F)c(F)c(F)c(F)c1F	2%	29	-1%	-3%	-11%	11
Cn1cc(CCC(=O)N2CCCC(CCC(=O)NCc3ccc(F)c(F)c3)C2)cn1 (stereo not drawn)	5%	43*	-3%	2%	3%	17*
C=CCn1nc2n(c1=O)-c1ccccc1SC2	-10%	24	-9%	-1%	0%	13
CC(=O)c1ccccc1C(=O)N1CCCC(CNC(=O)c2ccccc2Cl)C1 (stereo not drawn)	17%	32	-1%	-27%	-10%	27*
COc1ccc(/C=C2\CCc3ccccc3C2=O)cc1Cn1cccn1	-13%	69*	-4%	-2%	-24%	41*
CC(=O)Nc1cccc(C(=O)/C=C/c2ccco2)c1	-10%	49*	-1%	-15%	-7%	43*
COc1cc2ccccc2cc1C(=O)Nc1nccs1	-11%	49*	-3%	4%	13%	27*
CN(C)c1ccc(N=Cc2nc(-c3ccccc3)oc2OC(=O)c2cccc(Cl)c2)cc1	-13%	71*	0%	-14%	-15%	68*
Cc1nc2c(-c3ccccc3)c(C)[nH]n2c(=O)c1Cc1ccc(Br)cc1	nt	nt	nt	1%	nt	nt
Cc1ccc(C)c(N2CCN(c3nc4ccccc4n4nnnc34)CC2)c1	nt	nt	nt	7%	nt	nt
Cc1nc(NC(=O)c2ccc(F)cc2)nc2cc3c(cc12)OCO3	11%	27	-6%	1%	3%	18
O=C(Nc1nc(-c2cccc(Br)c2)cs1)Oc1ccccc1	-14%	29	-8%	0%	0%	22
CCN1C(=O)C(Cc2nc3ccccc3c(=O)n2-c2ccc(OC)cc2)c2cc(C)ccc21 (stereo not drawn)	nt	nt	nt	-6%	nt	nt
COc1ccc2cc(-c3[nH]ncc3CN3CCCCO3)ccc2c1	-16%	57*	8%	4%	-10%	20*
CC(NC(=O)c1cc(-c2ccc(Cl)cc2)on1)c1ccccc1 (stereo not drawn)	nt	nt	nt	-2%	nt	nt
COc1ncc2nc(-c3cc(F)cc(F)c3)c(=O)n(CCc3ccccc3)c2n1	nt	nt	nt	-11%	-7%	nt
